“And” between values parts separate entries of the source, which are not always exact repeats. Identical values can stand only once. The whole screen tested about 5,500 compounds, of which about 2,000 (36%) were called active. Inconclusive results (about 18%) are left out. Rule as the data show it: active = normalized growth mostly below about 0.91 (no sharp cut-off); inconclusive = no clear call, values can overlap the other calls; inactive = mostly above about 0.92. The list shows a part of the results.
Experiment: chemical genetic growth profiling, strain panel (AID 1159580);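 also: tested at 20 µM; growth read once vehicle control cultures reached saturation at 30 °C; 1 = growth at the plate median or of vehicle wells; lower values mean less growth of the strain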
Details: S. cerevisiae deletion strains, growth OD

Measured: normalized growth

CN(C)CCCN1c2ccccc2CCc2ccccc21
inactive: locus YAL013W, strain DEP1, active compounds read low 1.01 and 0.974 | locus YAL021C, strain ccr4, active compounds read low 0.965 | locus YAL026C, strain drs2, active compounds read low 1 | locus YAL030W, strain snc1, active compounds read low 1 | locus YAL040C, strain CLN3, active compounds read low 1.05 | locus YBL061C, strain skt5, active compounds read low 1 | locus YBR009C, strain hhf1, active compounds read low 0.995 | locus YBR021W, strain FUR4, active compounds read low 0.997 | locus YBR023C, strain chs3, active compounds read low 1 | locus YBR171W, strain sec66, active compounds read low 1.01 | locus YBR229C, strain ROT2, active compounds read low 1 | locus YBR231C, strain swc5, active compounds read low 1 | locus YBR279W, strain paf1, active compounds read low 1 | locus YCL011C, strain gbp2, active compounds read low 1.01 | locus YCL016C, strain dcc1, active compounds read low 0.994 | locus YCL029C, strain bik1, active compounds read low 1 | locus YCL061C, strain MRC1 (second series), active compounds read low 1 | locus YCL061C, strain MRC1, active compounds read low 0.997 | locus YCL069W, strain vba3, active compounds read low 1 | locus YCR088W, strain abp1, active compounds read low 1.01 | locus YDL005C, strain med2, active compounds read low 1.01 | locus YDL035C, strain GPR1, active compounds read low 1.03 | locus YDL040C, strain nat1, active compounds read low 1 | locus YDL074C, strain BRE1, active compounds read low 1.02 | locus YDL101C, strain DUN1, active compounds read low 1.03 | locus YDL134C, strain PPH21, active compounds read low 1.03 | locus YDL185W, strain tfp1, active compounds read low 0.993 | locus YDL192W, strain arf1, active compounds read low 0.992 | locus YDR001C, strain nth1, active compounds read low 1.01 | locus YDR069C, strain doa4, active compounds read low 0.994 | locus YDR101C, strain arx1, active compounds read low 0.998 | locus YDR137W, strain rgp1, active compounds read low 1.1 | locus YDR150W, strain NUM1, active compounds read low 1.01 | locus YDR159W, strain sac3, active compounds read low 1 | locus YDR162C, strain NBP2, active compounds read low 1.01 | locus YDR195W, strain ref2 1.02 | locus YDR297W, strain sur2, active compounds read low 0.996 | locus YDR318W, strain mcm21, active compounds read low 0.994 | locus YDR334W, strain swr1, active compounds read low 1.01 | locus YDR335W, strain msn5, active compounds read low 1.01 | locus YDR363W, strain ESC2, active compounds read low 0.964 | locus YDR388W, active compounds read low 0.995 | locus YDR392W, strain spt3, active compounds read low 1.01 | locus YDR502C, strain sam2, active compounds read low 0.993 | locus YEL003W, strain gim4, active compounds read low 1 | locus YEL037C, strain rad23, active compounds read low 1 | locus YEL061C, strain CIN8 (second series), active compounds read low 1.03 | locus YEL061C, strain CIN8, active compounds read low 1.01 | locus YER002W, strain NOP16, active compounds read low 1.01 | locus YER015W, strain faa2, active compounds read low 0.993 | locus YER016W, strain bim1, active compounds read low 1.01 | locus YER110C, active compounds read low 0.988 | locus YER111C, strain swi4, active compounds read low 0.99 | locus YER155C, strain BEM2 (second series), active compounds read low 0.975 | locus YER155C, strain BEM2, active compounds read low 1 | locus YER167W, strain BCK2, active compounds read low 1.01 | locus YFR010W, strain ubp6, active compounds read low 1.01 | locus YGL078C, strain dbp3, active compounds read low 0.972 | locus YGL086W, strain mad1, active compounds read low 1.01 | locus YGL167C, strain pmr1, active compounds read low 1.01 | locus YGL173C, strain kem1, active compounds read low 0.991 | locus YGL227W, strain vid30, active compounds read low 1 | locus YGL240W, strain doc1, active compounds read low 1 | locus YGL248W, strain PDE1, active compounds read low 1.01 | locus YGL253W, strain hxk2, active compounds read low 1.02 | locus YGR078C, strain PAC10, active compounds read low 1 and 0.981 | locus YGR135W, strain pre9, active compounds read low 0.958 | locus YGR229C, strain SMI1, active compounds read low 1 and 0.978 | locus YGR252W, strain gcn5, active compounds read low 0.942 | locus YHR013C, strain ard1, active compounds read low 0.947 | locus YHR027C, strain rpn1, active compounds read low 1.01 | locus YHR030C, strain SLT2, active compounds read low 1 and 0.993 | locus YHR079C, strain IRE1 (second series), active compounds read low 0.989 | locus YHR079C, strain IRE1, active compounds read low 1.01 | locus YHR094C, strain hxt1, active compounds read low 0.978 | locus YHR129C, strain ARP1, active compounds read low 1.01 | locus YHR142W, strain chs7, active compounds read low 1.02 | locus YHR200W, strain rpn10, active compounds read low 1 | locus YIL066C, strain RNR3, active compounds read low 1.01 | locus YIL073C, strain SPO22, active compounds read low 1 | locus YIL125W, strain kgd1, active compounds read low 0.995 | locus YIR030C, strain dcg1, active compounds read low 0.984 | locus YJL092W, strain hpr5, active compounds read low 1.01 | locus YJL095W, strain BCK1 (second series), active compounds read low 0.996 | locus YJL095W, strain BCK1, active compounds read low 0.997 and 0.998 | locus YJL115W, strain asf1, active compounds read low 1.01 | locus YJL129C, strain trk1, active compounds read low 0.995 | locus YJL134W, strain LCB3, active compounds read low 1.01 | locus YJL154C, strain vps35, active compounds read low 1.02 | locus YJL164C, strain tpk1, active compounds read low 1 | locus YJL166W, strain qcr8, active compounds read low 1.02 | locus YJL168C, strain set2, active compounds read low 0.984 | locus YJL187C, strain SWE1 (second series), active compounds read low 1.01 | locus YJR043C, strain POL32, active compounds read low 1.03 | locus YJR066W, strain TOR1, active compounds read low 0.923

Reference: PubChem BioAssay AID1159580 (chemical genetic matrix, 2015)
